An excerpt weighted towards active compounds, which were near 31% of everything screened.
CYP2C9 inh – blocks human cytochrome P450 2C9 | P11712 | CYP2C9 Supersomes, luciferin-H conversion, luminescence | inhibition, % at 5 µM | hit rate 20% among 96,000 | AID 777;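 active = blocking of liver enzyme CYP2C9 beyond about 50% at 5 µM, limit read from the data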
CYP2C19 activ – activators of human cytochrome P450 2C19; P33261; activation factor at 5 µM; 96,000 tested, under 10 active; recombinant CYP2C19, luciferin-H EGE luminescence; hits give high values; 0 = fully inhibited enzyme, 1 = untreated enzyme;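 active = activation factor of at least 2 at 5 µM in the primary screen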;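 note: 0 = wells with 2.5 mM tranylcypromine and 1 = vehicle-only wells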
Target sequence (P33261 whole entry, looked up): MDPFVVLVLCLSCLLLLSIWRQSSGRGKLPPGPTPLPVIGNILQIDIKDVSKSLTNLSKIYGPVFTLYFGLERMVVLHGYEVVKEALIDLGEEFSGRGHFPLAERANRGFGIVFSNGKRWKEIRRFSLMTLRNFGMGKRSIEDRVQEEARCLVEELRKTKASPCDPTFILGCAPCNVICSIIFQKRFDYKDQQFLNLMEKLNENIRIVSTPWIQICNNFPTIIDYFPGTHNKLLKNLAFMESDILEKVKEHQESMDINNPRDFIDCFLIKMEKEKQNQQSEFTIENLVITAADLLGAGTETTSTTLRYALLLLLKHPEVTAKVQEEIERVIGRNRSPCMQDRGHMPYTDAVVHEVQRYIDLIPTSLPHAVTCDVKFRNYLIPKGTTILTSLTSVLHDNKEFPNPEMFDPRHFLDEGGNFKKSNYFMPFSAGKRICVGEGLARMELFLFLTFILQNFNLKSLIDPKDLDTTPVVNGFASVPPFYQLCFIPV
CYP2C9 activ – CYP2C9 (human) activation; P11712; recombinant CYP2C9, luciferin-H conversion, luminescence; hits give high values; factor 1 = untreated enzyme, 0 = blocked; AID 1024; activation factor at 5 µM; hit rate 1.4% among 96,000;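 active = activation factor of 2 or more for CYP2C9 at a 5 µM dose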;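 note: 0 = sulfaphenazole-blocked wells and 1 = vehicle-only wells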
CYP2C19 inhib – human CYP2C19 inhibition | inhibition, % at 5 µM | P33261 | CYP2C19 Supersomes, luciferin-H EGE luminescence, 30 min | hit rate 21% among 96,000;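 active = CYP2C19 inhibition above a set limit at 5 µM in the primary screen, cut at about 50% in these data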;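 note: plate controls were negative control wells for no effect and 2.5 mM tranylcypromine positive control for full effect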
An asterisk follows results filed as active.

SMILES	CYP2C9 inh	CYP2C19 activ	CYP2C9 activ	CYP2C19 inhib
Cc1[nH]c2ccccc2c1Cc1nnc(SCc2ccccc2)o1	26.9	0.3	0.7	69.1*
COc1ccc(NC(=S)Nc2cc(-c3ccccc3)[nH]n2)cc1Cl	-10.6	1.1	1.1	-6.6
CCC(c1nnnn1CC1CCCO1)N(CCCO)Cc1cc2cccc(C)c2[nH]c1=O (stereo unspecified)	-1.3	0.8	1	18.5
CCNC(=S)NCCN1CCCCC1	7.0	0.9	0.9	5.0
Cn1c(Cn2nnc3ccccc32)nnc1SCC(=O)NCc1ccc2c(c1)OCO2	16.4	1	0.8	-0.9
CC(C)C(=O)NC(c1ccco1)c1c(O)ccc2ccccc12 (stereo unspecified)	65.5*	0.7	0.3	26.0
CCOc1ccc(S(=O)(=O)n2c(C)nc3ccccc32)cc1	40.9	0.6	0.6	41.8
Cc1ccc(S(=O)(=O)N2CCC(C(=O)N3CCC(C(=O)NCc4cccnc4)CC3)CC2)cc1	-7.5	1.1	1.1	-9.3
CCOC(=O)c1cc2c(=O)n3cccc(C)c3nc2n(Cc2ccccc2Cl)c1=N	12.8	1	0.9	-0.2
COc1ccc(CC(=O)Nc2ccc(-c3nnc(-c4ccccc4)o3)cc2)cc1OC	24.7	0.9	0.8	14.3
CCC(C)(C)NC(=O)C(c1cccs1)N(CC1CCCO1)C(=O)Cn1nnc2ccccc21 (stereo unspecified)	-5.5	1.2	1.1	-15.3
Cc1sc2nc3c4ccccc4c(NCc4ccco4)nn3c(=O)c2c1C	27.7	0.9	0.7	5.6
O=C(CCCc1c[nH]c2ccccc12)N1CCN(S(=O)(=O)c2cccs2)CC1	-0.6	0.9	1	9.1
CCOc1ccc(C(=S)NC2CCCCC2)cc1	25.8	0.8	0.7	22.8
O=C(OCc1cnc(Cl)s1)c1ccccc1Cl	13.2	0.2	0.9	77.4*
Cc1cc(C(=O)CSc2nnc(-c3ccccc3)n2Cc2ccc3c(c2)OCO3)c(C)n1C	-7.5	0.9	1.1	13.0
O=C(NCc1ccc2c(c1)OCO2)c1ccc(Cl)c(S(=O)(=O)N2CCOCC2)c1	68.0*	0.6	0.3	38.1
COc1ccc(CC(=O)Nc2cccc(-c3nnc(-c4ccccc4)o3)c2)cc1OC	77.8*	0.2	0.2	85.0*
COc1ccccc1N(CC(=O)NC1CCCC1)C(=O)c1csnn1	16.3	0.1	0.8	90.9*
CC(C)NCCOCCOc1ccccc1F	18.0	1.1	0.8	-7.1
N#Cc1cn(-c2ccccc2)nc1C(=O)c1ccccc1	-0.5	0.5	1	50.3*
O=C(CSc1nnc(-c2ccncc2)n1Cc1ccccc1)NCCc1ccccc1	62.6*	0.3	0.4	71.2*
Cc1ccc(CNc2nc3ccccc3s2)s1	43.5	0.5	0.6	50.9*
C/C(=C\C(=O)c1ccc(Cl)cc1)NCc1ccc2c(c1)OCO2	25.6	0.8	0.7	24.9
COc1ccc(-c2noc(CSc3nnc(Cc4ccccc4)n3-c3cccc(C)c3)n2)cc1OC	54.6*	0	0.5	97.9*
SMILES	CYP2C9 inh	CYP2C19 activ	CYP2C9 activ	CYP2C19 inhib
CN1CCN(C(=O)c2cc3nc(-c4ccc(F)cc4)cc(C(F)(F)F)n3n2)CC1	-19.6	1.2	1.2	-17.8
O=C(NCc1ccncc1)Nc1cccc(Cl)c1	81.2*	0.1	0.2	89.8*
O=C(Oc1ccnc2cc(Cl)ccc12)N1CCOCC1	3.0	1	1	-4.6
Oc1ccccc1-c1nc2cnccn2c1Nc1ccc2c(c1)OCCO2	93.9*	0.1	0.1	91.9*
CCN(CCNC(=O)C1CCCN(S(=O)(=O)CC)C1)c1ccccc1 (stereo unspecified)	1.8	0.6	1	40.8
CCC(C)n1c(-c2cccs2)nc2nc3ccccc3nc21 (stereo unspecified)	59.7*	0.8	0.4	17.7
COCCN1CN(S(=O)(=O)c2ccc(Cl)cc2)c2nc3ccccc3nc21	51.1*	0.1	0.5	94.0*
O=C(NCc1cccs1)C1CCN(S(=O)(=O)c2cccc3nsnc23)CC1	-153.1	0.9	2.5*	14.6
C=CCC(NCc1ccccc1)c1ccco1 (stereo unspecified)	-12.9	1	1.1	-0.9
COc1cc(OC)cc(C(=O)NCC(=O)OC2CCOC2=O)c1 (stereo unspecified)	10.1	1	0.9	-0.4
CCNc1nc(N)nc(Oc2ccc(OCc3ccccc3)nn2)n1	7.0	0.2	0.9	75.5*
CN(C)c1ccc(C(=S)N2CCN(c3ccccc3)CC2)cc1	14.2	0.5	0.9	48.8
O=C(CSc1nc2ccccc2o1)Nc1ccc(N2CCOCC2)c(Cl)c1	88.8*	0.3	0.1	72.9*
Cc1cccc(Oc2nc(-c3ccccc3)cc(C)c2S(C)(=O)=O)c1C	92.8*	0.4	0.1	63.2*
Cc1nn(Cc2ccc(C(=O)Nc3nc4c(C)cccc4s3)o2)c(C)c1Br	30.9	0.8	0.7	22.6

Source: PubChem BioAssay
